In PubChem BioAssay:
Active and inactive are the calls of the source.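 The calls were made as follows: active = inhibition above the hit cutoff set in the earlier primary screen (cut at about 27% in these data); inactive = the rest.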

Each molecule was assayed against Protein phosphatase methylesterase 1 (Homo sapiens) (UniProt Q9Y570) (assay: human PME-1 methylesterase inhibition confirmation – biochemical, fluorescence polarization, FP-Rh probe, triplicate (AID 2171;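 also: 0% = enzyme with DMSO and 100% = wells lacking PME-1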)). Conditions: recombinant PME-1, FP-Rh probe fluorescence polarization; at 5.9 µM; stronger effect = higher value.
Chain of Protein phosphatase methylesterase 1 (Homo sapiens) (Q9Y570 whole entry, looked up): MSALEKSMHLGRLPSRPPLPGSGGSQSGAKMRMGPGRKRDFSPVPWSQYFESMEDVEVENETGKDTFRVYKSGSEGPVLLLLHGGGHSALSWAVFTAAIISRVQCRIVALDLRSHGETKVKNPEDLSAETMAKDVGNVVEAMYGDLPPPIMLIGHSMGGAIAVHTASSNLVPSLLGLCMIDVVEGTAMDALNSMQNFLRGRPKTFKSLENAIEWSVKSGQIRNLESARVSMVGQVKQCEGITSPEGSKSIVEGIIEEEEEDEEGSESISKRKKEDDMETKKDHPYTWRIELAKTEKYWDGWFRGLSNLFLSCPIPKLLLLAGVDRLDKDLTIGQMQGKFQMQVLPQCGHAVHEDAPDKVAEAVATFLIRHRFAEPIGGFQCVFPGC

| SMILES | inhibition |
| --- | --- |
| O=C(O)c1ccccc1-c1ccccc1C(=O)Nc1ccc(-c2nc3cc(Cl)ccc3o2)cc1 | 22.2% (inactive) |
| Cc1cc2nc3ccc(N(C)C)cc3nc2cc1N | 20% (inactive) |
| CCOC(=O)Cc1csc(NC(=O)c2sc3nc4cc(C)ccc4cc3c2N)n1 | 20.8% (inactive) |
| CCOc1ccc(NC(=O)Nc2ccc3c(c2)N(C)C(=O)CS3)cc1 | 14.8% (inactive) |
| COc1cc(/C=N/NC(=O)c2ccc3c(c2)OCCO3)c(Br)c(Br)c1O | 43% (active) |
| CCOC(=O)N1CC=C2C(C#N)=C(N)C(C#N)(C#N)[C@H](c3cccs3)C2C1 (stereo not given in full) | 35.2% (active) |
| CCc1nnc(NC(=O)c2sc3nc4c(cc3c2N)CCCCCC4)s1 | 16.3% (inactive) |
| Cc1c(Cl)cccc1Nc1nc(N)nc(CSc2nc3ccccc3s2)n1 | 25.1% (inactive) |
| COc1ccc(/C=N/NC(=O)c2cc3cc(OC)c(OC)cc3[nH]2)cc1 | 8.04% (inactive) |
| N#CCCN(CCC#N)C(=O)C1c2ccccc2Oc2ccccc21 | -4.23% (inactive) |
| CCOC(=O)c1c(C)[nH]c(C2=NNC(=Nc3ccc(OCC)cc3)SC2)c1C | 18.9% (inactive) |
| CCNc1ccccc1CP(=O)(c1ccccc1)c1ccccc1O (stereo not given) | 8.88% (inactive) |
| Cn1c(=O)cc2c3c(c(N4CCCCC4)ccc31)C(=O)c1ccccc1-2 | 24.1% (inactive) |
| O=C1c2c(O)cccc2Cc2cccc(O)c21 | 23.4% (inactive) |
| CC(C)c1ccc2[nH]c(O)c(N=NC(=O)c3cccc(S(=O)(=O)N4CCCCC4)c3)c2c1 | 58.3% (active) |
